Test results taken from PubChem BioAssay (NCATS).
Inconclusive results are not listed. Calls of active or inactive are those of the source. Calls come from the whole dose curve; as a rule, active = well fitted cell-killing curve with a large enough effect; inconclusive = small, poorly fitted or top-dose-only effect, or effect the other way; inactive = flat fitted curve, though single readings scatter.

Test: qHTS for Inhibitors of ATXN expression: Validation of Cytotoxic Assay (AID 588349)
Details: cytotoxicity counter-screen for ATXN expression inhibitors, cell viability; series mostly up to 57.1 µM; activity change, negative = cytotoxicity: at the top concentration
Source text: Spinocerebellar ataxia type 2 (SCA2) is a multisystem neurodegenerative disease caused by a dominantly-acting mutation leading to expansion of a polyQ domain in the ataxin-2 protein (ATXN2). SCA2 patients develop progressive ataxia and later lose function in other neuronal systems. Prominent parkinsonian signs develop in some patients. Similar to many neurodegenerative disorders, no symptomatic or disease-modifying treatments are known.
The primary objective of project is to identify compounds inhibiting ATXN2 expression and to test them for efficacy in SCA2 mouse models. To this end, in a collaboration between Dr. Daniel Scoles and scientists at NCGC, a cell-based assay adapted to high-throughput screening has been developed to screen the NIH Molecular Libraries Small Molecule Repository (MLSMR). Confirmed qHTS active compounds will be tested for toxicity against the human neuron-like SH-SY5Y cell line. This line is the parental cell type used to generate the transgenic line used in the primary assay, and so should provide an isogenic control to test the inherent toxicity of qHTS actives.
NIH Chemical Genomics Center [NCGC]
NIH Molecular Libraries Probe Centers Network [MLPCN]
Assay Submitter (PI): Stefan Pulst and Daniel Scoles, University of Utah
HEK293 cultured cells will be dosed with titrated compounds and incubated for 72 hr at 37 degrees C. Toxicity will be assessed using the CellTiter Glo kit (Promega), which uses intracellular ATP concentration as a viability marker.
% is set by controls: 0 for no effect and ±100 for the full control effect.

| SMILES | activity change, negative = cytotoxicity |
| --- | --- |
| C1CCc2nnnn2CC1 | 3.43% (inactive) |
| CC1(C)CCC(NC(=O)[C@@H](N)CCC(=O)O)CC1 | -11.9% (inactive) |
| COC(=O)[C@H]1[C@H]2C[C@H]3c4[nH]c5ccccc5c4CCN3C[C@H]2CC[C@@H]1O | -10.4% (inactive) |
| C[N+]1(CCCCC[N+]2(C)CCCC2)CCCC1 | -7.56% (inactive) |
| CCCC1O[C@@H]2C[C@H]3[C@@H]4CCC5=CC(=O)C=C[C@]5(C)[C@H]4[C@@H](O)C[C@]3(C)[C@]2(C(=O)CO)O1 (some centres not stated) | -14% (inactive) |
| CCC(NC(C)C)C(O)c1ccc(O)c(O)c1 (configuration not stated) | -29.9% (inactive) |
| Nc1cc(Cl)c(NC2=NCCN2)c(Cl)c1 | -15.7% (inactive) |
| O=C1CCC(c2ccc(-n3ccnc3)cc2)=NN1 | 7.74% (inactive) |
| CC(=O)O[C@H]1C[C@@H]2CC[C@@H]3[C@H](CC[C@@]4(C)[C@H]3C[C@H]([N+]3(C)CCCCC3)[C@@H]4OC(C)=O)[C@@]2(C)C[C@@H]1[N+]1(C)CCCCC1 | 7.42% (inactive) |
| N[C@@H](Cc1cnc[nH]1)C(=O)O | -11.1% (inactive) |
| CCCn1c(=O)[nH]c(=O)c2[nH]cnc21 | 5.81% (inactive) |
| O=C(O)c1cc2cc(Cc3cccnc3)ccc2o1 | -6.78% (inactive) |
| CC(C)COC(=O)OCN1C(=O)CN(CCN2CC(=O)N(COC(=O)OCC(C)C)C(=O)C2)CC1=O | -10.4% (inactive) |
| CC[C@H](C)C(=O)O[C@H]1CCC=C2C=C[C@H](C)[C@H](CC[C@@H]3C[C@@H](O)CC(=O)O3)[C@H]21 | -9.87% (inactive) |
| C[C@@H]1C(=O)NC2=Nc3cccc(Cl)c3CN21 | 10.9% (inactive) |
| N[C@H](CO)C(=O)O | -8.01% (inactive) |
| CNCCC(Oc1ccccc1C)c1ccccc1 (configuration not stated) | -29.5% (inactive) |
